# From paper PMC7862700, “An all-to-all approach to the identification of sequence-specific readers for epigenetic DNA modifications on cytosine”
# Assays:
# Assay in all cases: DAPPL (digital affinity profiling via proximity ligation, sequencing); 10 mM Tris-HCl pH 7.5, 50 mM NaCl, 1 mM DTT, 4% glycerol, room temperature, 30 min; GST-TFs on glutathione beads, 16-mer random dsDNA library, 0.1% formaldehyde crosslink after washing; high values mean tight binding
# [1] = molecular target: T1, FLI1 (Homo sapiens, UniProt Q01543 1-452); conditions: protein: recombinant; tags: N-terminal GST; dsDNA, one strand shown
# T1 sequence: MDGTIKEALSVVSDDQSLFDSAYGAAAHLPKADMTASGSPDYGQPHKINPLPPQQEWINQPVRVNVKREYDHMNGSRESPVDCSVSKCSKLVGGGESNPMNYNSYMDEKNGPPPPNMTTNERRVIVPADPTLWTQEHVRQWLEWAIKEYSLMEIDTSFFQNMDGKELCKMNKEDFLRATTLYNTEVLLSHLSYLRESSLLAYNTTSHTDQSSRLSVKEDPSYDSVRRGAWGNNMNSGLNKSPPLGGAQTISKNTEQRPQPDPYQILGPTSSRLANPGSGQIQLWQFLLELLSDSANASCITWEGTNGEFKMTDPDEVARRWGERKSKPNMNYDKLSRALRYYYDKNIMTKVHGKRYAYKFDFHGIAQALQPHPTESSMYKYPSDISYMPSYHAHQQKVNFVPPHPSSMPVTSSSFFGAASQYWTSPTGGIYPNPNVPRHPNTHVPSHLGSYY
# How it was run: (§1)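 In yeast, human transcription factors were expressed with a GST fusion, then pulled down on glutathione beads and given DNA barcodes. Pooled with a tag-only sample, they were exposed to 200 nmole of a 16-mer random double-stranded DNA library (Tris/NaCl/DTT/glycerol buffer, room temperature, 30 min), washed, crosslinked with 0.1% formaldehyde, proximity-ligated using BsaI/T4 ligase for 1 h at 37 °C, PCR-amplified and read on an Illumina NextSeq500. Each hexamer's frequency of reads for a factor, divided by the matching frequency for the tag-only sample, gives the binding signal.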
# [2] = molecular target: T2, ELK1 (Homo sapiens, UniProt P19419 1-428); conditions: protein: recombinant; tags: N-terminal GST; dsDNA, one strand shown
# T2 sequence: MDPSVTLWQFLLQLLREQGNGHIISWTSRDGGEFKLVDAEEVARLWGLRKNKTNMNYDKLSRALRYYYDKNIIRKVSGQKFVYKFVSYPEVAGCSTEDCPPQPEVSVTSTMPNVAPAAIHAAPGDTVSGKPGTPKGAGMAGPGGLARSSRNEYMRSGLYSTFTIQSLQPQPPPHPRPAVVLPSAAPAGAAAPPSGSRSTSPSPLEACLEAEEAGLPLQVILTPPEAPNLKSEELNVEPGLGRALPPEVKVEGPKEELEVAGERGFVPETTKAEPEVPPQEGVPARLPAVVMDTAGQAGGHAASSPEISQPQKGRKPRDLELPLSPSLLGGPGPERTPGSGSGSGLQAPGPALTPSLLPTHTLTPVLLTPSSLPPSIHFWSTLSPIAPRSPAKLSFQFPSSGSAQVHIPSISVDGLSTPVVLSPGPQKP
# How it was run: as §1
# [3] = molecular target: T3, GABPA (Homo sapiens, UniProt Q06546 1-454); conditions: protein: recombinant; tags: N-terminal GST; dsDNA, one strand shown
# T3 sequence: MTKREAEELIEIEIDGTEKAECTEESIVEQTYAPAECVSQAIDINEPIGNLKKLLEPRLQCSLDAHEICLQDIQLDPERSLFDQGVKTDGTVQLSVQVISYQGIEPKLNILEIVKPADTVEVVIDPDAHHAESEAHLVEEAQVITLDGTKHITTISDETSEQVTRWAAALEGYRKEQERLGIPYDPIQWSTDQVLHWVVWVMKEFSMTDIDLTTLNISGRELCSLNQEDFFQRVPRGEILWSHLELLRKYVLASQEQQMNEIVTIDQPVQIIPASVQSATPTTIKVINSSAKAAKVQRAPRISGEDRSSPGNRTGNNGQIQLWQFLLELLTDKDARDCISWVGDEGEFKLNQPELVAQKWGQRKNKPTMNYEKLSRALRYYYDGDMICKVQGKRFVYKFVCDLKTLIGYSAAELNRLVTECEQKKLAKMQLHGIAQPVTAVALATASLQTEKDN
# How it was run: as §1
# [4] = molecular target: T4, ERG (Homo sapiens, UniProt P11308 1-479); conditions: protein: recombinant; tags: N-terminal GST; dsDNA, one strand shown
# T4 sequence: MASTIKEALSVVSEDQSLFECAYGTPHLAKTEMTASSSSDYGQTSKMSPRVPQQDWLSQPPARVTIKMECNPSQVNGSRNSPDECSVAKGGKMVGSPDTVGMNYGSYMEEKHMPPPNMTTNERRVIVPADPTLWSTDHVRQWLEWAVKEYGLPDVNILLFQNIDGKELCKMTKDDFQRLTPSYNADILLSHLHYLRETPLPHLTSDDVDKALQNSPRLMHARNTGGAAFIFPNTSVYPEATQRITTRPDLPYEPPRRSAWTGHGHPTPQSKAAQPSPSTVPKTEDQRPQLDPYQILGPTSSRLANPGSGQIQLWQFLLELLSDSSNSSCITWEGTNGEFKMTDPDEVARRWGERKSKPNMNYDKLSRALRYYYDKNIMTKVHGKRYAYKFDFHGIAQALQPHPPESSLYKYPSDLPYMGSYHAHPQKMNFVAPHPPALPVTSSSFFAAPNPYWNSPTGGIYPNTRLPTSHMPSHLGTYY
# How it was run: as §1
# [5] = molecular target: ELF1 (Homo sapiens, UniProt P32519 1-619); conditions: protein: recombinant; tags: N-terminal GST; dsDNA, one strand shown
# How it was run: as §1
# [6] = molecular target: T5, EHF (Homo sapiens, UniProt Q9NZC4 1-300); conditions: protein: recombinant; tags: N-terminal GST; dsDNA, one strand shown
# T5 sequence: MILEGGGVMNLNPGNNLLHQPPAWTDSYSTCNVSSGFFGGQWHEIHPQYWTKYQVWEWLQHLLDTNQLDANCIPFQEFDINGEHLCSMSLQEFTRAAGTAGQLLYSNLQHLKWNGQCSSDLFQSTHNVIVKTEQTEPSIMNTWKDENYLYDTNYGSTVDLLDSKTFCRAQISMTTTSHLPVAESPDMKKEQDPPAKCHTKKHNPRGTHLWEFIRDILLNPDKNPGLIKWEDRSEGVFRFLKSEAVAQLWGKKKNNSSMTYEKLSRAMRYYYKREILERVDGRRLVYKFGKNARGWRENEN
# How it was run: as §1
# [7] = molecular target: SPI1 (Homo sapiens, UniProt P17947 1-270); conditions: protein: recombinant; tags: N-terminal GST; dsDNA, one strand shown
# How it was run: as §1
# [8] = molecular target: SPIB (Homo sapiens, UniProt Q01892 1-262); conditions: protein: recombinant; tags: N-terminal GST; dsDNA, one strand shown
# How it was run: as §1
# [9] = molecular target: T6, ELK3 (Homo sapiens, UniProt P41970 1-407); conditions: protein: recombinant; tags: N-terminal GST; dsDNA, one strand shown
# T6 sequence: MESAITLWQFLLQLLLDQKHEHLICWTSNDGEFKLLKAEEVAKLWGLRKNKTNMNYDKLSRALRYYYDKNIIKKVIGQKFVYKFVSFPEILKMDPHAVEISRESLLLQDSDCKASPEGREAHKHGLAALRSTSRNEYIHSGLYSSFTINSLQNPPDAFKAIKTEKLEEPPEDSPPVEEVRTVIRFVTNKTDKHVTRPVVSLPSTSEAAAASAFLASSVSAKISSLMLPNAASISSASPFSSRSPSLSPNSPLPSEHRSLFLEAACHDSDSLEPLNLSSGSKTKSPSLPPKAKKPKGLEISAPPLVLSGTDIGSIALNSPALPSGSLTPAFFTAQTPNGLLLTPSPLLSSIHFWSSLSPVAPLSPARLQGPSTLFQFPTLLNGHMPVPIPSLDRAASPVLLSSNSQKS
# How it was run: as §1
# [10] = molecular target: T7, FEV (Homo sapiens, UniProt Q99581 1-238); conditions: protein: recombinant; tags: N-terminal GST; dsDNA, one strand shown
# T7 sequence: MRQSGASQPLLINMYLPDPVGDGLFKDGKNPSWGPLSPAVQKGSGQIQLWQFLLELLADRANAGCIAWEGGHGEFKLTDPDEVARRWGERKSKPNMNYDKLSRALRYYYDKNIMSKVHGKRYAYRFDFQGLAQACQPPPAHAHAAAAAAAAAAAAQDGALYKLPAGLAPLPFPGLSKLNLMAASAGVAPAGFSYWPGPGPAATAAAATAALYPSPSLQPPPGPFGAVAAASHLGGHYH
# How it was run: as §1
# [11] = molecular target: ETV5 (Homo sapiens, UniProt P41161 1-510); conditions: protein: recombinant; tags: N-terminal GST; dsDNA, one strand shown
# How it was run: as §1
# [12] = molecular target: HSF1 (Homo sapiens, UniProt Q00613 1-529); conditions: protein: recombinant; tags: N-terminal GST; chain copies: 3; dsDNA, one strand shown
# How it was run: as §1
# [13] = molecular target: T8, SPIC (Homo sapiens, UniProt Q8N5J4 1-248); conditions: protein: recombinant; tags: N-terminal GST; dsDNA, one strand shown
# T8 sequence: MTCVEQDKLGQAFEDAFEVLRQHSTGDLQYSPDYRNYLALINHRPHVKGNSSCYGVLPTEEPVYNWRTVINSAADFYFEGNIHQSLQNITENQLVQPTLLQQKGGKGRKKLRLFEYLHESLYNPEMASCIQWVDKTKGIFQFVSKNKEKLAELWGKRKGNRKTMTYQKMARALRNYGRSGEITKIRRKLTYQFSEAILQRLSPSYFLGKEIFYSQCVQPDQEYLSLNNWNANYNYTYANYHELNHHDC
# How it was run: as §1
# [14] = molecular target: ELF4 (Homo sapiens, UniProt Q99607 1-663); conditions: protein: recombinant; tags: N-terminal GST; dsDNA, one strand shown
# How it was run: as §1
# [15] = molecular target: T9, ELK4 (Homo sapiens, UniProt P28324-2 1-405); conditions: protein: recombinant; tags: N-terminal GST; dsDNA, one strand shown
# T9 sequence: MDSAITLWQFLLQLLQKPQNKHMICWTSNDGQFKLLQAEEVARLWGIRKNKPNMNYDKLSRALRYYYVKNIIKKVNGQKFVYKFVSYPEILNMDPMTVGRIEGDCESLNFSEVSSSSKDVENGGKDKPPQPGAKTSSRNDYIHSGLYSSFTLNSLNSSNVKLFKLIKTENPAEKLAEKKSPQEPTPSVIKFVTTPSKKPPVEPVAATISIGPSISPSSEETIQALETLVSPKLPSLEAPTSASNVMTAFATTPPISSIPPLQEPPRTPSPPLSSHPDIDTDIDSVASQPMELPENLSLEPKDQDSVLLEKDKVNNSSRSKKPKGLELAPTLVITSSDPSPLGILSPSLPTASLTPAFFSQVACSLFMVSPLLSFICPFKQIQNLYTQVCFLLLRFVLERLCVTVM
# How it was run: as §1
# [16] = molecular target: T10, ETV2 (Homo sapiens, UniProt O00321 1-342); conditions: protein: recombinant; tags: N-terminal GST; dsDNA, one strand shown
# T10 sequence: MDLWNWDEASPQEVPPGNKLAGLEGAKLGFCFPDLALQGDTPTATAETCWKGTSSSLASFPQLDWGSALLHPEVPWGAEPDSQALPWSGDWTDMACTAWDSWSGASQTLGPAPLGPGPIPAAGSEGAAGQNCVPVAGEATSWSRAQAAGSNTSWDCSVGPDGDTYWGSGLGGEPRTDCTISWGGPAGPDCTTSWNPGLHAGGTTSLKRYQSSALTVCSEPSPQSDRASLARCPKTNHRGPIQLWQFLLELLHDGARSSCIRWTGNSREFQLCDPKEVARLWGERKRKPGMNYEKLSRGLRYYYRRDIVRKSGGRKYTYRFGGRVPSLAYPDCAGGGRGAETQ
# How it was run: as §1
# [17] = molecular target: T11, ELF3 (Homo sapiens, UniProt P78545 1-371); conditions: protein: recombinant; tags: N-terminal GST; dsDNA, one strand shown
# T11 sequence: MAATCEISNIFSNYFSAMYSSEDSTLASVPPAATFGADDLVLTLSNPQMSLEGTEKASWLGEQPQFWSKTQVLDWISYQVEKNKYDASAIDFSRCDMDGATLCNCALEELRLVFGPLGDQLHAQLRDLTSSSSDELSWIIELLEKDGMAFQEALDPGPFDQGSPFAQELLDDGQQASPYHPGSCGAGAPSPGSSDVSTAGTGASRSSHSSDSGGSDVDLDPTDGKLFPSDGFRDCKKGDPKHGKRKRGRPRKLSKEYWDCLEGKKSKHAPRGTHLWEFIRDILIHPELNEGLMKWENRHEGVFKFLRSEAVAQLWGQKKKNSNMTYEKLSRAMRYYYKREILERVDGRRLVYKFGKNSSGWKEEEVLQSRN
# How it was run: as §1
# [18] = molecular target: CRX (Homo sapiens, UniProt O43186 1-299); conditions: protein: recombinant; tags: N-terminal GST; dsDNA, one strand shown
# How it was run: as §1
# [19] = molecular target: ETV1 (Homo sapiens, UniProt P50549 1-477); conditions: protein: recombinant; tags: N-terminal GST; dsDNA, one strand shown
# How it was run: as §1
# ELF4, sequence (Q99607 whole entry): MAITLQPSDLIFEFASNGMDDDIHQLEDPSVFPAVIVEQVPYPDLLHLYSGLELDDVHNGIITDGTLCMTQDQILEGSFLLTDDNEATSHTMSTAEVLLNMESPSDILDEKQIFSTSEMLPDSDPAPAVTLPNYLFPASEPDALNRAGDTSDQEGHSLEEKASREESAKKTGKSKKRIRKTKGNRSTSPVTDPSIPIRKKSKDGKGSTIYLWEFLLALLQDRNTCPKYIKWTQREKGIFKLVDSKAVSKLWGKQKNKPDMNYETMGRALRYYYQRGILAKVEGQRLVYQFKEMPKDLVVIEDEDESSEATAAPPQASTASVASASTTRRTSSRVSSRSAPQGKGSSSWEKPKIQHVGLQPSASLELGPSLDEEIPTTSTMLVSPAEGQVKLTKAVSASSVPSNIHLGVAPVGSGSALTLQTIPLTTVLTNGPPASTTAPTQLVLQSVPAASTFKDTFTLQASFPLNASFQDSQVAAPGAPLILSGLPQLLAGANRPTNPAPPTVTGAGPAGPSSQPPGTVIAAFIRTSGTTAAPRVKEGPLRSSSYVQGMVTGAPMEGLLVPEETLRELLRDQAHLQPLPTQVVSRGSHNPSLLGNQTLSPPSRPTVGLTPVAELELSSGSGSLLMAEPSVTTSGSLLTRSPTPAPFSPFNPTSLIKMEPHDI
# CRX, sequence (O43186 whole entry): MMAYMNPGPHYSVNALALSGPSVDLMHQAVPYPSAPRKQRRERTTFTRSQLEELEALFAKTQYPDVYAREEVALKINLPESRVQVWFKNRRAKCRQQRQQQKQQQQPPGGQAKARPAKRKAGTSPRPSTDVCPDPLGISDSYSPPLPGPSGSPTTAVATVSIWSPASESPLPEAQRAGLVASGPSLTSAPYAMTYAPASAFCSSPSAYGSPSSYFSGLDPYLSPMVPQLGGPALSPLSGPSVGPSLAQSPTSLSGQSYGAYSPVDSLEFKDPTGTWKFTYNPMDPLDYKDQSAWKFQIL
# SPIB, sequence (Q01892 whole entry): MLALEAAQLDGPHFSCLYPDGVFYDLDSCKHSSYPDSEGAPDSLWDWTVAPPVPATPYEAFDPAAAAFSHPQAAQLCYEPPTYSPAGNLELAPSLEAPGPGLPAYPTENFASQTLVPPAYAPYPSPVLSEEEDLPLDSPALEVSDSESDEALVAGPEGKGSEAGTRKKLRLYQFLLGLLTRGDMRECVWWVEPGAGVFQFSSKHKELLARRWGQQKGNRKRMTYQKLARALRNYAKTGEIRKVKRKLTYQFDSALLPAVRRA
# ETV5, sequence (P41161 whole entry): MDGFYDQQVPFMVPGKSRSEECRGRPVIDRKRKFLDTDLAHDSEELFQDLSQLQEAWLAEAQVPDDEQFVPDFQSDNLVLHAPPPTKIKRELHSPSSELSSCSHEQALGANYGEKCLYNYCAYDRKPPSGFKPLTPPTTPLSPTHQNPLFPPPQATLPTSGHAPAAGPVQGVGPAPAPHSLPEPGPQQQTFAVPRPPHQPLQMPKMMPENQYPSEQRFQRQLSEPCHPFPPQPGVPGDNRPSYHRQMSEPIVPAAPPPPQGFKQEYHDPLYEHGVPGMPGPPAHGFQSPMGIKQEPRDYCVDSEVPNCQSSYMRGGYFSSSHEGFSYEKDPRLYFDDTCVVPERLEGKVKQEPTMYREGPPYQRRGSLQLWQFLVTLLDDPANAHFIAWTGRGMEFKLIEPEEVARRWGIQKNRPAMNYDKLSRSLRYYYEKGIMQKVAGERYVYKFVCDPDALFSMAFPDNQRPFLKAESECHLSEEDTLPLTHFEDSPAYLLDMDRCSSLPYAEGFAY
# HSF1, sequence (Q00613 whole entry): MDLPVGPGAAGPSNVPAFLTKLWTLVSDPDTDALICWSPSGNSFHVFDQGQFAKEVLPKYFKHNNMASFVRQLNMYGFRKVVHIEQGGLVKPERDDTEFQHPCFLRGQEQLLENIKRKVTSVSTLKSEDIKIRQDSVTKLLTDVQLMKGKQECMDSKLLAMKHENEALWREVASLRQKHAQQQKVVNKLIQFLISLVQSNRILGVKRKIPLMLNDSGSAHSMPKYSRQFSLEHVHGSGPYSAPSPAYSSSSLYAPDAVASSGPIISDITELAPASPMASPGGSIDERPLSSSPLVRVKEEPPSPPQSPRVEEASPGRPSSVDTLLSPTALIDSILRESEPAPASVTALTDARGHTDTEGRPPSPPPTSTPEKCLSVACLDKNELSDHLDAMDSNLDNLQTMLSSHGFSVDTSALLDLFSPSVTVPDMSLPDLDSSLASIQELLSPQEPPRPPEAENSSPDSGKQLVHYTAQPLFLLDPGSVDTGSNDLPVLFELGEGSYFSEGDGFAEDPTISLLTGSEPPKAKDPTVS
# ETV1, sequence (P50549 whole entry): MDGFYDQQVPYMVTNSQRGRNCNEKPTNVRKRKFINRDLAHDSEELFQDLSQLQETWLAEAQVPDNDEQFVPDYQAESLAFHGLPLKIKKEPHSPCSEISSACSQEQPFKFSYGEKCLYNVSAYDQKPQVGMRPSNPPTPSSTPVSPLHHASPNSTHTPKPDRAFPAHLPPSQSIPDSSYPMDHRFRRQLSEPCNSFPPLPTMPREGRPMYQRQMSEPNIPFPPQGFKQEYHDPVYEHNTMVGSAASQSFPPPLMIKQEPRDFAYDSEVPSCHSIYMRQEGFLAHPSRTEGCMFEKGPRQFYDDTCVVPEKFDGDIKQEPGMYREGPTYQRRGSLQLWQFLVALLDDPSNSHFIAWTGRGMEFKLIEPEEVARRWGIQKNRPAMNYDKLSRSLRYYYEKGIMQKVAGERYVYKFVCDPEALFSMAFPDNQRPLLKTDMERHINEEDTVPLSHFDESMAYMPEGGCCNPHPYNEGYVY
# ELF1, sequence (P32519 whole entry): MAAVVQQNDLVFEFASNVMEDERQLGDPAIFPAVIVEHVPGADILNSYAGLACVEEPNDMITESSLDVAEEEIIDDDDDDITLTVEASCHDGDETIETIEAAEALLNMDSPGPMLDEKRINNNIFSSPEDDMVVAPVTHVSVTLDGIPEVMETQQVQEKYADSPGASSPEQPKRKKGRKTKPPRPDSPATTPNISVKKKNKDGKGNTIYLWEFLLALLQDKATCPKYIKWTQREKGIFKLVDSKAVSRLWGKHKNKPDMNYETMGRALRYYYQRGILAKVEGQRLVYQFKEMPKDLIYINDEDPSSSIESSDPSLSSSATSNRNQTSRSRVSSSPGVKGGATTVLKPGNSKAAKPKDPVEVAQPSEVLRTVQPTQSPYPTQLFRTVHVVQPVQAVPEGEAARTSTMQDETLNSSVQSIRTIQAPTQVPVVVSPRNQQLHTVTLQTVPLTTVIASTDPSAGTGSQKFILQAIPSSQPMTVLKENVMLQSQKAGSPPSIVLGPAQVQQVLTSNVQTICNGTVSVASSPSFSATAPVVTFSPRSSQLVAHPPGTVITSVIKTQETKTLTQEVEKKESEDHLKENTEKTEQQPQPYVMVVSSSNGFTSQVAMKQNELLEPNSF
sequence,measurement,setting,value
TTCATT,binding signal,[1],"1.25 fold enrichment (6-mer frequency, TF over GST control)"
same,binding signal,[2],"1.19 fold enrichment (6-mer frequency, TF over GST control)"
same,binding signal,[3],"1.16 fold enrichment (6-mer frequency, TF over GST control)"
same,binding signal,[4],"1.2 fold enrichment (6-mer frequency, TF over GST control)"
same,binding signal,[5],"1.24 fold enrichment (6-mer frequency, TF over GST control)"
same,binding signal,[6],"1.21 fold enrichment (6-mer frequency, TF over GST control)"
same,binding signal,[7],"1.21 fold enrichment (6-mer frequency, TF over GST control)"
same,binding signal,[8],"1.22 fold enrichment (6-mer frequency, TF over GST control)"
same,binding signal,[9],"1.23 fold enrichment (6-mer frequency, TF over GST control)"
same,binding signal,[10],"1.23 fold enrichment (6-mer frequency, TF over GST control)"
same,binding signal,[11],"1.29 fold enrichment (6-mer frequency, TF over GST control)"
same,binding signal,[12],"1.12 fold enrichment (6-mer frequency, TF over GST control)"
same,binding signal,[13],"1.37 fold enrichment (6-mer frequency, TF over GST control)"
same,binding signal,[14],"1.21 fold enrichment (6-mer frequency, TF over GST control)"
same,binding signal,[15],"1.29 fold enrichment (6-mer frequency, TF over GST control)"
same,binding signal,[16],"1.17 fold enrichment (6-mer frequency, TF over GST control)"
same,binding signal,[17],"1.12 fold enrichment (6-mer frequency, TF over GST control)"
same,binding signal,[18],"1.15 fold enrichment (6-mer frequency, TF over GST control)"
same,binding signal,[19],"1.21 fold enrichment (6-mer frequency, TF over GST control)"
